Screens deposited in PubChem by Broad Institute.
p53 mut binder: binds human mutant p53 on microarray. 17,000 tested, 0.4% active. small molecule microarray binding, anti-GST fluorescence. calls only. AID 624136;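 active means compounds whose four printed spots each glow above background more than chance allows, each with a p-value under 7%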
STAT3 binder: binds human STAT3 on microarray; P40763; Small molecule microarray, His-STAT3 binding, anti-His fluorescence; calls only; 17,000 tested, 0.2% active;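 active means compounds whose four printed spots each show fluorescence over background unusually high for their array block, chance value under 7%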
NFkB SMM: NF-kappa-B p105 (human) binding; P19838; Small molecule microarray, anti-His fluorescence binding; calls only; 17,000 tested, 1.3% active; AID 624139;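 active means spot fluorescence over background significantly raised, with a chance value under 7% in all four replicate spots of the compound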;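 further: probe protein is his-tagged human p50 processed subunit at 1 µg/ml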
Target sequence (P19838 1-433 limits assumed): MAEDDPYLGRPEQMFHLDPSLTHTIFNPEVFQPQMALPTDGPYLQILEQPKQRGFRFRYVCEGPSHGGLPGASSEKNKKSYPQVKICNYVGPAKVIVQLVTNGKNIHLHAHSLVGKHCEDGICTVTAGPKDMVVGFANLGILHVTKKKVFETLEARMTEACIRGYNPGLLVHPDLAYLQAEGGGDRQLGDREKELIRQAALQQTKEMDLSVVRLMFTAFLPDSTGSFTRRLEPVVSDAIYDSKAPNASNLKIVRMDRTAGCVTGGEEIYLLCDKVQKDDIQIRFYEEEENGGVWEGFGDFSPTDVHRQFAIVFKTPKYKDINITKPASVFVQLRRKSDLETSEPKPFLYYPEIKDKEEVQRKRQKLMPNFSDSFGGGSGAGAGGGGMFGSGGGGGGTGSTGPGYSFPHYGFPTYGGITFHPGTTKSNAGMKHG
c-Myc SMM: binds human c-Myc on microarray | P01106 | calls only | small molecule microarray, His-c-Myc binding, anti-His fluorescence | 17,000 tested, 1.5% active;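 active means spot fluorescence over background with P-value below 7% in all four replicate spots, showing protein binding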
Of the large screens only hits and unclear results are named; the others gave an inactive call. An excerpt weighted towards active compounds, which were near 2.4% of everything screened.

C[C@@H]1CN([C@H](C)CO)C(=O)c2cc(N(C)C)ccc2O[C@@H](C)CCCCO[C@@H]1CN(C)Cc1ccccc1	p53 mut binder active, STAT3 binder active
COc1ccc(CN(C)C[C@H]2OCCCC[C@@H](C)Oc3ccc(NC(=O)Nc4c(C)noc4C)cc3C(=O)N([C@@H](C)CO)C[C@@H]2C)cc1	none
COc1cc2c(cc1OC)CN(C(=O)[C@H]1[C@@H]3C(=O)O[C@@H](c4ccccc4)[C@@H](c4ccccc4)N3[C@@H](c3ccccc3OCCO)[C@]13C(=O)Nc1ccc(C#CC4=CCCCC4)cc13)CC2	NFkB SMM active
O=C1O[C@@H](c2ccccc2)[C@@H](c2ccccc2)N2[C@@H](c3ccc(OCCO)cc3)[C@]3(C(=O)Nc4ccccc43)[C@@H](C(=O)N3CCCCCCC3)[C@H]12	p53 mut binder active, NFkB SMM active, c-Myc SMM active
COc1cc2c(cc1OC)CN(C(=O)[C@@H]1[C@H]3C(=O)O[C@H](c4ccccc4)[C@H](c4ccccc4)N3[C@H](c3ccccc3OCCO)[C@@]13C(=O)Nc1ccc(C#CCNC(N)=O)cc13)CC2	NFkB SMM active
C[C@H](CO)N1C[C@H](C)[C@@H](CN(C)C(=O)CCC(F)(F)F)OCCCC[C@H](C)Oc2ccc(NS(=O)(=O)c3ccccc3)cc2C1=O	none
COc1cc2c(cc1OC)CN(C(=O)[C@@H]1[C@H]3C(=O)O[C@H](c4ccccc4)[C@H](c4ccccc4)N3[C@H](c3ccc(OCCO)cc3)[C@@]13C(=O)Nc1ccccc13)CC2	none
C[C@H](CO)N1C[C@H](C)[C@@H](CN(C)Cc2ccncc2)OCCCC[C@H](C)Oc2ccc(NC(=O)Nc3ccccc3)cc2C1=O	none
CC1(C)CC[C@]2(C(=O)O)CC[C@]3(C)C(=CCC4[C@@]5(C)CC[C@H](O[C@@H]6OC[C@H](O)[C@H](O)[C@H]6O)[C@@](C)(CO)C5CC[C@]43C)C2C1 (stereo not given in full)	NFkB SMM active
O=C1O[C@@H](c2ccccc2)[C@@H](c2ccccc2)N2[C@@H](c3ccc(OCCO)cc3)[C@]3(C(=O)Nc4ccc(C#CCCO)cc43)[C@@H](C(=O)N3CCCCCCC3)[C@H]12	none
COc1ccc(C#Cc2ccc3c(c2)[C@]2(C(=O)N3)[C@H](c3ccc(O)cc3)N3[C@H](c4ccccc4)[C@H](c4ccccc4)OC(=O)[C@H]3[C@@H]2C(=O)N2CCCCCCC2)cc1	p53 mut binder active, STAT3 binder active
CNC[C@H]1OCc2cn(nn2)CCCC(=O)N([C@@H](C)CO)C[C@H]1C	none
COC(=O)c1ccccc1NC(=O)COc1ccc2c(C)cc(=O)oc2c1	none
CC(C)=CCc1c(O)c(CC=C(C)C)c2c(c1O)C(=O)CC(c1ccccc1)O2 (stereo not given)	c-Myc SMM active
Cc1cc(C(=O)Nc2cccc3c2O[C@@H](CN(C)S(=O)(=O)c2cccs2)[C@@H](C)CN([C@H](C)CO)C3=O)n(C)n1	none
c1ccc(-c2cn3c4ccccc4n(CCN4CCOCC4)c3n2)cc1	c-Myc SMM active
COC(=O)C(CC#Cc1ccc2c(c1)[C@]1(C(=O)N2)[C@H](C(=O)N2CCc3cc(OC)c(OC)cc3C2)[C@H]2C(=O)O[C@H](c3ccccc3)[C@H](c3ccccc3)N2[C@@H]1c1ccc(OCCO)cc1)C(=O)OC	none
Cc1noc(C)c1S(=O)(=O)Nc1cccc2c1O[C@H](CN(C)C)[C@H](C)CN([C@H](C)CO)C2=O	none
C[C@@H]1CCCCO[C@@H](CN(C)C(=O)c2ccncc2)[C@H](C)CN([C@H](C)CO)C(=O)c2cc(NC(=O)CCC(F)(F)F)ccc2O1	none
CN(c1ccc(OCC(=O)O)cc1)S(=O)(=O)c1ccc(F)cc1	NFkB SMM active
COC(=O)[C@@]1(Cc2ccccc2)N=C(c2ccc(OCCCO)cc2)O[C@H]1c1ccccc1CN=[N+]=[N-]	none
O=C1O[C@H](c2ccccc2)[C@H](c2ccccc2)N2[C@H]1[C@@H](C(=O)N1CCCCCCC1)[C@]1(C(=O)Nc3ccc(C#CC4=CCCCC4)cc31)[C@H]2c1ccccc1OCCO	p53 mut binder active, NFkB SMM active, c-Myc SMM active
Cc1noc(C)c1NC(=O)Nc1ccc2c(c1)C(=O)N([C@H](C)CO)C[C@@H](C)[C@@H](CN(C)C(=O)C1CCCCC1)OCCCC[C@H](C)O2	none
CCOc1ccccc1CNCCN1CCOCC1	c-Myc SMM active
COc1ccc(C(CC(=O)O)NC(N)=O)cc1 (stereo not given)	none
COC(=O)c1c2oc(c1C(=O)OC)C(=O)N[C@H](Cc1ccccc1)Cn1cc(nn1)CNC(=O)[C@H](Cc1ccccc1)NC(=O)N[C@@H](CO)CC2	none
CNC[C@@H]1Oc2ncc(C#Cc3ccccc3)cc2C(=O)N([C@H](C)CO)C[C@@H]1C	NFkB SMM active, c-Myc SMM active
C[C@@H]1CCCCO[C@@H](CN(C)C(=O)CCC(F)(F)F)[C@@H](C)CN([C@H](C)CO)C(=O)c2cc(NS(=O)(=O)c3ccccc3)ccc2O1	none
Cc1noc(C)c1NC(=O)Nc1ccc2c(c1)C(=O)N([C@H](C)CO)C[C@H](C)[C@@H](CN(C)C(=O)C1CCCCC1)OCCCC[C@H](C)O2	c-Myc SMM active
C[C@H](CO)N1C[C@H](C)[C@H](CN(C)Cc2ccccc2)OCCCC[C@H](C)Oc2ccc(NC(=O)CCCN(C)C)cc2C1=O	NFkB SMM active
COc1c(Cl)cc(Cl)cc1CNCCNCC(C)O (stereo not given)	p53 mut binder active, STAT3 binder active
COc1ccc(NC(=O)Cn2c(-c3ccccc3)nc3sc4c(c3c2=O)CCCC4)cc1	none
C[C@@H]1CN([C@@H](C)CO)C(=O)c2cc(NC(=O)Nc3ccccc3)ccc2O[C@@H](C)CCCCO[C@H]1CN(C)Cc1ccncc1	c-Myc SMM active
Cc1nc(SCC(=O)N2c3ccccc3CCc3ccccc32)n[nH]1	none
CCc1cc2c(=O)n(CC(=O)Nc3ccccc3OC)cnc2s1	none
CCN(CC(=O)O)S(=O)(=O)c1ccc(F)cc1	none
COc1ccc(S(=O)(=O)Nc2cccc3c2O[C@@H](CN(C)Cc2ccc(C(F)(F)F)cc2)[C@H](C)CN([C@H](C)CO)C3=O)cc1	STAT3 binder active
C[C@H](CO)N1C[C@H](C)[C@@H](CN(C)C)Oc2ccc(NS(C)(=O)=O)cc2C1=O	none
O=C(CSc1ncccc1C(=O)O)c1cccc([N+](=O)[O-])c1	c-Myc SMM active
[N-]=[N+]=NCc1ccccc1C[C@@]1(C(=O)N2CCCCC2)N=C(c2ccc(OCCCO)cc2)O[C@@H]1c1ccccc1	STAT3 binder active
CCCN(C)C[C@H]1OCCCC[C@@H](C)Oc2ccc(NS(=O)(=O)c3ccc(OC)cc3)cc2C(=O)N([C@H](C)CO)C[C@H]1C	p53 mut binder active
